The results in this text go back to PubChem BioAssay.

Experiment [1] can be described thus: binders of probe aFSTL3 on microarray, primary screen, stem cell growth factor project, biochemical, small-molecule microarray, fluorescence 635/667 (AID 1064).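 Also: measures binding of the biotinylated anti-FSTL3 antibody to printed compounds.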 As to conditions: higher = more signal.
Experiment [2] is described as follows: binders from COS7 lysate, DM2A8 probe, primary screen, torsin A project, cell lysate, small-molecule microarray, fluorescence 635/667 (AID 1065). Conditions: higher = more signal, COS7 lysate expressing mutant human TOR1A.
Experiment [3] can be described thus: binders of probe aFGF2 on microarray, primary screen, stem cell growth factor project, biochemical, small-molecule microarray, fluorescence 635/667 (AID 1067).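 Also: measures binding of biotinylated aFGF2 protein to printed compounds on slides; z-score merges feature fluorescence and signal-to-noise across triplicate slides.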 As to conditions: higher = more signal.
Experiment [4] is described as follows: binders of probe aFGF10 on microarray, primary screen, stem cell growth factor project, biochemical, small-molecule microarray, fluorescence 635/667 (AID 1071).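 Also: score merges 667 nm spot intensity and signal to noise from triplicate slides.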 Conditions: higher = more signal.
The target in experiment [5] is Neurogenic locus notch homolog protein 2 (Homo sapiens) (UniProt Q04721). As to the kind of experiment: Notch2 binders on small-molecule microarrays, primary screen, biochemical, small-molecule microarray, 635 nm fluorescence, stem cell growth factors (AID 1073). As to conditions: Notch2 binding, higher = more signal.
Neurogenic locus notch homolog protein 2 (Homo sapiens), sequence (Q04721 whole entry, looked up, canonical isoform): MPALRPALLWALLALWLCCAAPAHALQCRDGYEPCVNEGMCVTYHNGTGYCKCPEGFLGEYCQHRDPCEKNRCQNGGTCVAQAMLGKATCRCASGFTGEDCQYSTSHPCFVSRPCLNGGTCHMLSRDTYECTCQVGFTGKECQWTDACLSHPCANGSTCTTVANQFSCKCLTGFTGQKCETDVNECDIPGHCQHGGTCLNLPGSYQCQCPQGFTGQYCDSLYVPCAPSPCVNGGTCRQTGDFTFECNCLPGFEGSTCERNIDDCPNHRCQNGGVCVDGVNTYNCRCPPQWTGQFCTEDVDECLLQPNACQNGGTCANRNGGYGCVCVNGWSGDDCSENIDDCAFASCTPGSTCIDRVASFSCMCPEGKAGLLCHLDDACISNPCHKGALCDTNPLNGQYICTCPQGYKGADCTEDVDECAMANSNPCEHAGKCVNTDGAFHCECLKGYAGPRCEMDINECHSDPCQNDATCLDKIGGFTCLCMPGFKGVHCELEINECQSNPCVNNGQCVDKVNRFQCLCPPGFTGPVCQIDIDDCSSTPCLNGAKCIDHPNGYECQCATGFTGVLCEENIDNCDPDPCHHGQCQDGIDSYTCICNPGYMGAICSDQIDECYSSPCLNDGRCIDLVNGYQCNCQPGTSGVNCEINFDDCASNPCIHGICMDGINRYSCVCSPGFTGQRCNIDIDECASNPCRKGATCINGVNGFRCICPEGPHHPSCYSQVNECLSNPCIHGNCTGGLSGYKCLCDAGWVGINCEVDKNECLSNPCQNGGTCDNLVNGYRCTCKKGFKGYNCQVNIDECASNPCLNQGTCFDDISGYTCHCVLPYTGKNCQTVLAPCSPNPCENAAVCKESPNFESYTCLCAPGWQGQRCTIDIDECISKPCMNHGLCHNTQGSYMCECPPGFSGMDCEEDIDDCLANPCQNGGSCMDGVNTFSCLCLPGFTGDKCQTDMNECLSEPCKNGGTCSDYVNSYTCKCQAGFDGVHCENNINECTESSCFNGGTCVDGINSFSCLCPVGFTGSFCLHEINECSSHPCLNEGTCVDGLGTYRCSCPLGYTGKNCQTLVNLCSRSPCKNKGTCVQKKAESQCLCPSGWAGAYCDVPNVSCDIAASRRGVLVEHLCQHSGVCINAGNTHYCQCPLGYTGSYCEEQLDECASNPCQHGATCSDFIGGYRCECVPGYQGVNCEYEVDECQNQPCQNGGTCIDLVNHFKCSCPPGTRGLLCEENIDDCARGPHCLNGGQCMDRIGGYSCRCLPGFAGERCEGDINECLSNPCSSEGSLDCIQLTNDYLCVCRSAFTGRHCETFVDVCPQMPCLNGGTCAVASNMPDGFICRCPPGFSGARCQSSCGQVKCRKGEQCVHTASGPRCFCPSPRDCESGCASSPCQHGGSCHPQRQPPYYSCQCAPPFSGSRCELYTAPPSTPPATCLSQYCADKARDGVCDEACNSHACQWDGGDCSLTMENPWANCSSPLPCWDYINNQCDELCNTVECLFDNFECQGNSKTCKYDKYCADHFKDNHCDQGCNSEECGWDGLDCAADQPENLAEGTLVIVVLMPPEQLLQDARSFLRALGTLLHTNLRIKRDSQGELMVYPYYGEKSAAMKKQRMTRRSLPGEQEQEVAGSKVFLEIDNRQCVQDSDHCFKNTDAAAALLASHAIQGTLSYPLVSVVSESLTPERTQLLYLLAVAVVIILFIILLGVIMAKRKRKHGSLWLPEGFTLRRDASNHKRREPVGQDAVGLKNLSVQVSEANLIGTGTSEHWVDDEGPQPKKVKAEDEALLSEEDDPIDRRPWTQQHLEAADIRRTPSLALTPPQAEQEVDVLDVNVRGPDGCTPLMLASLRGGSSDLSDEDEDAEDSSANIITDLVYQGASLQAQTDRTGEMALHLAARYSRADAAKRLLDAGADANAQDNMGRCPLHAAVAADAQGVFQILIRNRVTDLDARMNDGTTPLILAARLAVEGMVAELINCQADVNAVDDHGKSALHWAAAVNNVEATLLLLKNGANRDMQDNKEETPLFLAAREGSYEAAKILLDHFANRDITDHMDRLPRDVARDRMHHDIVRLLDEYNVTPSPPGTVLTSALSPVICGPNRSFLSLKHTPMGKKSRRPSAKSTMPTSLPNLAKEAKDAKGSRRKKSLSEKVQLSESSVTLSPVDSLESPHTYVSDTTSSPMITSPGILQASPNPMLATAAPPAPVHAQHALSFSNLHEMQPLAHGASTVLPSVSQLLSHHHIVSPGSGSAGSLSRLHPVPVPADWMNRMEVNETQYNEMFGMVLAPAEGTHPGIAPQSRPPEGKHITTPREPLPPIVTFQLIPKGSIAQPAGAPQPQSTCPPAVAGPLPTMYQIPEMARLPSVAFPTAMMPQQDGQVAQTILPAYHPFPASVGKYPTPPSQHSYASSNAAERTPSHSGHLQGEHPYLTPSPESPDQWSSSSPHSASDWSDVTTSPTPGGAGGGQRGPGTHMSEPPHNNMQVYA
In experiment [6] the target is Pro-neuregulin-1, membrane-bound isoform (Homo sapiens) (UniProt Q02297). As to the kind of experiment: NRG1 binders on small-molecule microarrays, primary screen, psychiatric disease protein project, biochemical, small-molecule microarray, fluorescence 635/667 (AID 1075).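 Also: score combines 667 nm spot fluorescence with signal to noise.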 Conditions: NRG1 binding, 635 nm fluorescence, higher = more signal.
Pro-neuregulin-1, membrane-bound isoform (Homo sapiens), sequence (Q02297 whole entry, looked up, the tested form may be a part, canonical isoform): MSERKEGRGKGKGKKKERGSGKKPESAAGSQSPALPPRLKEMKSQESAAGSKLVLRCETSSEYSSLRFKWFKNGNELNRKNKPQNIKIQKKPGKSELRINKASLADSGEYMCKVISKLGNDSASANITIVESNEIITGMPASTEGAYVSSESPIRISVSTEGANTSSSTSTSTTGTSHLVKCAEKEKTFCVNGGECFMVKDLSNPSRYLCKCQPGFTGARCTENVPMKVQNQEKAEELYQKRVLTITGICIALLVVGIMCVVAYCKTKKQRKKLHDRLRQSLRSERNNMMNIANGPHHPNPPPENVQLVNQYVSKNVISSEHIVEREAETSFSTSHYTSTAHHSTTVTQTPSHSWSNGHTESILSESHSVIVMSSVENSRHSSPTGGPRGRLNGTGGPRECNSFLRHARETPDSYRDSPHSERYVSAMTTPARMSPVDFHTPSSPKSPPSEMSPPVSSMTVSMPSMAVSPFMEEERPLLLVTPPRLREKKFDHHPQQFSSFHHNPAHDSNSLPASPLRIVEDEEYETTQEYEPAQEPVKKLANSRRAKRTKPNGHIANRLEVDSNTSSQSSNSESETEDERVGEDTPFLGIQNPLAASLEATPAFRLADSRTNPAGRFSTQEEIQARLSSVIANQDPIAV
Experiment [7] relates to Neuregulin-1 EGF-like domain. Briefly: binders of neuregulin-1 EGF-like domain, primary screen, biochemical, small-molecule microarray, 635 nm fluorescence (AID 1081).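 Also: binding of the protein to compounds printed on small-molecule microarray slides.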 As to conditions: small-molecule microarray binding, higher = more signal.
Experiment [8] can be described thus: FRG1 promoter luciferase signal modulators, primary screen, FRG1 inhibition for FSHD, cell-based, C2C12 myotubes, firefly/Renilla luciferase, luminescence (AID 1084). Conditions: higher = more signal, called active from +8 up or from −8 down.
Experiment [9] is described as follows: binders of probe aFST on microarray, primary screen, stem cell growth factor project, biochemical, small-molecule microarray, fluorescence 635/667 (AID 1086).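 Also: score merges 667 nm fluorescence with signal-to-noise of each printed compound spot.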 As to conditions: higher = more signal.
Experiment [10] can be described thus: binders of probe aHhip on microarray, primary screen, stem cell growth factor project, biochemical, small-molecule microarray, fluorescence 635/667 (AID 1087).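 Also: score merges spot fluorescence at 667nm with spot signal to noise ratio.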 Conditions: higher = more signal.

Structures are written as SMILES. Active and inactive are the calls of the source.

For the molecule `CC(C)(C)OC(=O)CC[C@]1(C(=O)NCC(O)CO)N=C(c2ccc(OCCCO)cc2)O[C@H]1c1ccccc1N=[N+]=[N-]` (stereo not given in full), the composite z-score in [1] came out at 0.929; in [2], 1.34; in [3] it was 0.171; in experiment [4] it was 0.53; in [5], 1.02; in [6] it was 1.58. Besides, the values for the composite z-score in [7], in experiment [9] and in experiment [10] were 1.17, 0.967 and -0.189, respectively. The z-score in [8] was 3.99 (inactive).
As for `C=CCC(OC(C)=O)[C@@H]1[C@@H](N(Cc2ccc(-c3cccc(C(F)(F)F)c3)o2)C(=O)Cc2ccc(F)cc2)c2cc(OCCCO)ccc2N1C(=O)Cc1ccc2ccccc2c1` (stereo not given in full), the composite z-score in experiment [1] is 0.136; in [2], -0.648; in experiment [3] it was -0.129; in experiment [4] it was 0.53; in experiment [5], -0.349; in experiment [6], -0.257. The composite z-score was -0.285 in [7], -0.106 in experiment [9] and -0.212 in [10]. Besides, in [8], the z-score is 0.116 (inactive).
In the case of `CO[C@H]1O[C@H](CO)[C@@H](OC(=O)Nc2ccc3c(c2)OCO3)[C@H](OC(=O)Nc2ccccc2-c2ccccc2)[C@H]1OC(=O)Nc1ccccc1-c1ccccc1`, the composite z-score in experiment [1] was 0.22; in experiment [2], 0.873; in experiment [3] it was 0.007; in [4] it was 1.26; in [5] it was 1.44; in experiment [6] it was 0.96. For the same molecule, the composite z-score in experiment [7] is 1.18; in experiment [9], 0.189; in [10], 0.0749. For the same molecule, the z-score in [8] was 0.124 (inactive).
On to `COC(=O)[C@@]1(Cc2ccccc2)[C@H]2c3cc(C(=O)N(C)C)n(Cc4ccc(S(C)(=O)=O)cc4)c3C[C@H]2CN1C(=O)c1ccccc1`, for which the composite z-score in experiment [1] amounted to 0.442; in experiment [2] it was 0.198; in experiment [3], 0.431; in experiment [4], 0.443; in experiment [5] it was 1.48; in experiment [6], 2.03. The results for the composite z-score in [7], in [9] and in experiment [10] were 1.22, 0.744 and -0.118, respectively. In addition, the z-score in experiment [8] is 2.39 (inactive).
For the molecule `CC(=O)OCC1C2CC[C@H]3C(OCc4ccc(F)cc4C(F)(F)F)OC[C@]4(C)[C@H]3C2=C(CN4C(=O)OC(C)(C)C)[C@H](C)C1COC(C)=O` (stereo not given in full), the composite z-score in [1] is 0.496; in [2], 1.4; in experiment [3], -0.0336; in experiment [4], 0.363; in experiment [5] it was 0.101; in experiment [6] it was 0.823. The values for the composite z-score in [7], in experiment [9] and in [10] were 0.783, 0.579 and 0.141, respectively. Also, in experiment [8], the z-score is 1.06 (inactive).
`O=C(NC1CC1)[C@@H]1c2ccccc2C(=O)N(Cc2cc(C(F)(F)F)cc(C(F)(F)F)c2)[C@H]1c1ccc(CO)cc1`: the composite z-score in experiment [1] was -0.758; in experiment [2] it was 0.332; in experiment [3], -0.223; in [4] it was 0.0757; in experiment [5] it was -0.134; in [6], 1.4. Besides, the results for the composite z-score in experiment [7], in experiment [9] and in [10] were 1.36, -0.131 and -0.863, respectively. Moreover, the z-score in experiment [8] was 0.102 (inactive).
`O=C(NCCN1CCOCC1)[C@@H]1c2ccccc2C(=O)N(Cc2ccccc2C(F)(F)F)[C@H]1c1ccc(CO)cc1`: the composite z-score in [1] was -1.15; in [2], -0.438; in experiment [3], -0.319; in experiment [4] it was -0.613; in [5], -1.2; in experiment [6], 0.875. The values for the composite z-score in [7], in [9] and in experiment [10] were -0.755, 0.48 and -0.504, respectively. In addition, in experiment [8], the z-score is -1.79 (inactive).
`CCCNC(=O)[C@@]1(Sc2ccc(C)cc2)CC(=O)N(Cc2ccccc2Cl)[C@@H]1c1ccc(CO)cc1I`: the composite z-score in experiment [1] was 0.746; in experiment [2], -1.23; in experiment [3] it was -0.127; in [4] it was -0.391; in experiment [5], -1.13; in experiment [6], 1.4. The composite z-score in experiment [7] amounted to 0.895; in experiment [9], 0.0493; in experiment [10], 0.106. In [8], the z-score is -1.6 (inactive).
In the case of `CCOC(=O)C[C@H]1[C@H](OC(=O)c2cc3ccccc3oc2=O)[C@@H](NC(=O)CC(C)C)c2cc(OCCCO)ccc2N1C(=O)Cc1ccc(OC)cc1`, the composite z-score in [1] was -0.699; in [2] it was -0.115; in [3], -0.114; in experiment [4], 0.499; in experiment [5], 0.508; in experiment [6] it was 0.324. Further, the figures for the composite z-score in experiment [7], in experiment [9] and in experiment [10] were 0.49, 0.479 and -0.201, respectively. In experiment [8], the z-score is -0.509 (inactive).
For `CC(=O)NCCCC[C@@H]1NC(=O)[C@H]2C[C@@H](C(=O)NCCCCCCNC(=O)CS)[C@@H](c3cccc(OCCO)c3)N2C1=O`, the composite z-score in [1] is 0.419; in [2], 0.611; in experiment [3] it was 0.0252; in [4] it was 0.492; in experiment [5], -0.681; in experiment [6], 0.465. Besides, the composite z-score in [7] was 1.42; in [9], -0.0535; in experiment [10] it was -0.0618. Moreover, the z-score in experiment [8] was 0.799 (inactive).
Turning to `COC(=O)[C@@]1(Cc2ccc(OC)cc2)[C@H]2c3cc(C(=O)N4CCCC4)n(Cc4ccc(Cl)c(C(F)(F)F)c4)c3C[C@H]2CN1C(=O)c1ccccc1`, the composite z-score in experiment [1] was found to be 0.608; in experiment [2], 0.673; in experiment [3], 0.243; in experiment [4], 0.437; in experiment [5], 1.64; in experiment [6], 2. In addition, the figures for the composite z-score in [7], in experiment [9] and in experiment [10] were 0.605, 1.53 and 0.132, respectively. Besides, the z-score in experiment [8] is -2.87 (inactive).
As for `COC(=O)[C@@]1(Cc2ccc(F)cc2)[C@H]2c3cc(C(=O)N(C)C)n(C)c3C[C@H]2CN1C(=O)c1ccccc1`, the composite z-score was -0.187 in experiment [1]; -0.609 in [2]; 0.0364 in experiment [3]; 1.08 in experiment [4]; 1.58 in experiment [5]; 1.12 in experiment [6]. Moreover, the results for the composite z-score in experiment [7], in experiment [9] and in experiment [10] were 1.16, 0.229 and 0.0677, respectively. For the same molecule, the z-score in experiment [8] was 0.736 (inactive).
In the case of `O=C(NCC(O)CO)[C@@]1(CCS(=O)(=O)c2ccccc2)N=C(c2ccc(OCCCO)cc2)O[C@H]1c1ccccc1` (stereo not given in full), the composite z-score worked out at 0.715 in [1]; 0.965 in experiment [2]; 0.123 in experiment [3]; 0.223 in experiment [4]; 0.429 in [5]; 1.96 in experiment [6]. In addition, the values for the composite z-score in experiment [7], in experiment [9] and in experiment [10] were 1.33, 0.544 and 0.0302, respectively. Besides, the z-score in experiment [8] was 2.37 (inactive).
As to `CCCCC(O)C1C=CC2C(=O)N(c3ccccc3)C(=O)C2N1Nc1ccccc1` (stereo not given), the composite z-score is 0.436 in experiment [1]; -0.572 in [2]; -0.0414 in [3]; 0.43 in experiment [4]; 1.2 in experiment [5]; 1.62 in [6]. The composite z-score is 1.12 in [7], 0.545 in experiment [9] and -0.137 in experiment [10]. For the same molecule, the z-score in [8] was 0.0165 (inactive).
